From PubChem BioAssay (NCATS) come the findings set out here.

Records with an inconclusive call do not appear. Calls of active or inactive are those of the source. Unless noted, the call rests on the fitted dose curve; in most records, active means well fitted curve in the direction sought with a large enough effect; inconclusive means small, poorly fitted or top-dose-only effect, or another doubt; inactive means no such curve, though single readings can be large; an effect the other way counts as inactive or inconclusive.

Experiment [1] addresses Pyruvate kinase (Leishmania mexicana) (UniProt Q27686). In words: qHTS Validation Assay for Activators of Leishmania Mexicana Pyruvate Kinase (AID 959). The gist of the method: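 Eight-point qHTS titrations; enzyme 0.2 nM LmPYK (E451W mutant); substrates 0.5 mM PEP, 0.1 mM ADP; 7 mM MgCl2; 1 h room temperature; PKLight luminescence normalized to neutral control.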
In general terms: In qHTS, concentration-response curves come from the screen itself.

Experiment [2] in a line: NCATS anti-infectives library activity on HEK293 viability as a counter-qHTS vs the C. elegans viability qHTS (AID 1745854).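 Further: HEK293 cells exposed to compounds for 24 hr before the viability read; on the % scale 0 is the no-effect control and ±100 the full control effect.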 The essentials: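 Counter-screen for cytotoxicity: HEK293, 24 hr, 37C, compounds up to 41.7 uM final (a dilution series, 1:5). Readout CellTiter-Glo luminescence, 10 min RT. Digitonin control, 83.3 uM final.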
Experiment [3] concerns the target Luciferin 4-monooxygenase (Photinus pyralis) (UniProt P08659). In words: Biochemical firefly luciferase enzyme assay for NPC (AID 624030).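 Further: purified P. pyralis luciferase at 10 nM with luciferin and ATP substrate; 0% = DMSO and -100% = full luciferase inhibition by PTC124 control; nearly all actives have a fitted effect of over 70% in size.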 The gist of the method: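 Counter-screen for direct inhibition of the luciferase enzyme by approved-drug library compounds, run at 10 nM enzyme in 50 mM Tris acetate (final). Luminescence was read within 5 min of enzyme-buffer addition and normalized to PTC124 versus DMSO (0%).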

Experiment [4] is described as follows: S16 Schwann cell PMP22 intronic element beta-lactamase assay (AID 624044; calls by dose curve;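 further: 0% = DMSO and -100% = potassium clavulanate positive control; nearly all actives have a fitted effect of over 15% in size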). The essentials:
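Beta-lactamase reporter under a PMP22 intronic regulatory element in stable S16 rat Schwann cells; 24 h compound exposure. 460 nm blue signal normalized between DMSO (0%) and potassium clavulanate, with 535 nm FRET tracking viability; curves classed by r2 and response.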

In experiment [5] the test system is JCK. In words: qHTS profiling for inhibitors of Plasmodium falciparum proliferation (AID 504749).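 Further: 0% = DMSO vehicle and full inhibition = artemisinin control; nearly all actives have a fitted effect of over 60% in size.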 The note with it: P. falciparum in erythrocytes, SYBR Green DNA, 72 h; series mostly up to 28.7 µM. The essentials:
(§1)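 Quantitative HTS: compounds pinned into medium, infected erythrocytes added (0.3% parasitemia, 2.5% hematocrit), 72 h culture at 37 C under 5% CO2. Saponin/Triton lysis with SYBR Green I, overnight RT, then fluorescence read.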

The target of experiment [6] is Cytochrome P450 2D6 (Homo sapiens) (UniProt P10635). In words: Cytochrome P450 family 2 subfamily D member 6 (CYP2D6) small molecule antagonists: luciferase biochemical (cell-free) qHTS assay (AID 1645840; active means well fitted curve in the direction sought with a large enough effect in the repeat runs; an effect the other way counts as inactive or inconclusive; further: on the % scale 0 is the no-effect control and ±100 the full control effect; nearly all actives have a fitted effect of over 55% in size). The gist of the method:
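P450-Glo CYP2D6 system: proluciferin substrate converted by enzyme to luciferin, read by luminescence proportional to activity. Enzyme-substrate mix with compound 10 min at room temperature, then NADPH regeneration 1 h before detection reagent.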

The nature of experiment [7]: qHTS profiling for inhibitors of Plasmodium falciparum proliferation (AID 504749).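 Further: 0% = DMSO vehicle and full inhibition = artemisinin control; nearly all actives have a fitted effect of over 60% in size.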 The conditions noted are these: P. falciparum in erythrocytes, SYBR Green DNA, 72 h, at 12.8 µM (top of the series). The essentials:
as §1

Experiment [8] concerns AS120. Described as above. The note with it: P. falciparum in erythrocytes, SYBR Green DNA, 72 h; series mostly up to 28.7 µM. The essentials:
as §1

The subject of experiment [9] is ATS189. The description is as above. The note with it: P. falciparum in erythrocytes, SYBR Green DNA, 72 h; series mostly up to 28.7 µM. The essentials: as §1
Experiment [10] concerns CP185. The description is as above. The conditions noted are these: P. falciparum in erythrocytes, SYBR Green DNA, 72 h; series mostly up to 28.7 µM. The essentials: as §1
For experiment [11], the system named is CP191. Described as above. The conditions noted are these: P. falciparum in erythrocytes, SYBR Green DNA, 72 h; series mostly up to 28.7 µM. The essentials: as §1
Experiment [12] has as its system CP194. The experiment is described as above. The conditions noted are these: P. falciparum in erythrocytes, SYBR Green DNA, 72 h; series mostly up to 28.7 µM. The gist of the method: as §1
Experiment [13] has as its system CP203. The experiment is described as above. The conditions noted are these: P. falciparum in erythrocytes, SYBR Green DNA, 72 h; series mostly up to 28.7 µM. The essentials: as §1
Experiment [14] has as its system CP247. The experiment is described as above. The note with it: P. falciparum in erythrocytes, SYBR Green DNA, 72 h; series mostly up to 28.7 µM. The essentials: as §1
Experiment [15] relates to CP286. The experiment is described as above. The note with it: P. falciparum in erythrocytes, SYBR Green DNA, 72 h; series mostly up to 28.7 µM. The gist of the method:
as §1

For experiment [16], the system named is CP291. The experiment is described as above. The note with it: P. falciparum in erythrocytes, SYBR Green DNA, 72 h; series mostly up to 28.7 µM. The gist of the method:
as §1

Experiment [17] deals with DFO2036. Described as above. The note with it: P. falciparum in erythrocytes, SYBR Green DNA, 72 h; series mostly up to 28.7 µM. The essentials:
as §1

The subject of experiment [18] is TAB109. Described as above. The note with it: P. falciparum in erythrocytes, SYBR Green DNA, 72 h; series mostly up to 28.7 µM. The gist of the method: as §1
In experiment [19] the test system is TAB113. The description is as above. The conditions noted are these: P. falciparum in erythrocytes, SYBR Green DNA, 72 h; series mostly up to 28.7 µM. The essentials: as §1
For experiment [20], the target named is Lysosomal acid glucosylceramidase (Homo sapiens) (UniProt P04062). In words: Glucocerebrosidase-p2 (AID 348; in the data active means potency below about 10 µM; further: potency means the concentration at half of the fitted maximal effect). The conditions noted are these: purified GBA, blue fluorogenic substrate, 40 min. The essentials: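 Normal human glucocerebrosidase (0.2 nM) with blue fluorogenic substrate (80 uM final) in citrate/phosphate pH 5.9 with 10mM sodium taurocholate, 0.01% tween-20; 40 min RT, NaOH/glycine stop; fluorescence Ex 365/Em 440; AC50 from a titration from 0.6 nM upwards.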
Sequence of Lysosomal acid glucosylceramidase (Homo sapiens) (P04062 whole entry, looked up): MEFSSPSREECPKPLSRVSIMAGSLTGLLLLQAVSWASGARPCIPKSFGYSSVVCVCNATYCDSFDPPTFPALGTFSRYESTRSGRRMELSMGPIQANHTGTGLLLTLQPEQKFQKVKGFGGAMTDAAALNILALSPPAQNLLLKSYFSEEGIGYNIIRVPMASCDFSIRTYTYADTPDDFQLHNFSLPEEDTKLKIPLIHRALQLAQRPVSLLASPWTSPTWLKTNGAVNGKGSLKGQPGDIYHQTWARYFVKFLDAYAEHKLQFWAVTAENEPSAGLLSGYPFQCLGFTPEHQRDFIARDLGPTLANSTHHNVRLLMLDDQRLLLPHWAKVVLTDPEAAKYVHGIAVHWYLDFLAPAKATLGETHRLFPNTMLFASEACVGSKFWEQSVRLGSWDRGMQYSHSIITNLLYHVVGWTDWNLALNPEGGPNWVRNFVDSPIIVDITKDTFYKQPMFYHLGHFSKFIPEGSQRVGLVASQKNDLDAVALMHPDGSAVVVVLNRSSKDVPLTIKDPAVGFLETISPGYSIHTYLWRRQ

Sequence of Luciferin 4-monooxygenase (Photinus pyralis) (P08659 whole entry, looked up): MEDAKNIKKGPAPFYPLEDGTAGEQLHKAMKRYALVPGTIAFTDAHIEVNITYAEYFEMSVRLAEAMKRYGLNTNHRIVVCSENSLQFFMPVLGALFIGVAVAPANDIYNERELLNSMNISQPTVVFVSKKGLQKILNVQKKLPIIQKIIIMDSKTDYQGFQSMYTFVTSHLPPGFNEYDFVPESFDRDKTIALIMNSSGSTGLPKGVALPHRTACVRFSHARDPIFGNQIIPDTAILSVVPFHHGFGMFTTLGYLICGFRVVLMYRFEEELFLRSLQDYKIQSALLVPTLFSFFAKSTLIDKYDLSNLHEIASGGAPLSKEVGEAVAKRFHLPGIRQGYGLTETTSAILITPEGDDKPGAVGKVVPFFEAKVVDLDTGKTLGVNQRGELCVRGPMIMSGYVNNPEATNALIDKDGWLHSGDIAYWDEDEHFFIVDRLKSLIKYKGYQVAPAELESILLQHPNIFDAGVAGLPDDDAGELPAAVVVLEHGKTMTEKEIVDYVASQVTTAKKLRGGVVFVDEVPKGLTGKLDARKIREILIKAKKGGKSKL
Sequence of Cytochrome P450 2D6 (Homo sapiens) (P10635 whole entry, looked up): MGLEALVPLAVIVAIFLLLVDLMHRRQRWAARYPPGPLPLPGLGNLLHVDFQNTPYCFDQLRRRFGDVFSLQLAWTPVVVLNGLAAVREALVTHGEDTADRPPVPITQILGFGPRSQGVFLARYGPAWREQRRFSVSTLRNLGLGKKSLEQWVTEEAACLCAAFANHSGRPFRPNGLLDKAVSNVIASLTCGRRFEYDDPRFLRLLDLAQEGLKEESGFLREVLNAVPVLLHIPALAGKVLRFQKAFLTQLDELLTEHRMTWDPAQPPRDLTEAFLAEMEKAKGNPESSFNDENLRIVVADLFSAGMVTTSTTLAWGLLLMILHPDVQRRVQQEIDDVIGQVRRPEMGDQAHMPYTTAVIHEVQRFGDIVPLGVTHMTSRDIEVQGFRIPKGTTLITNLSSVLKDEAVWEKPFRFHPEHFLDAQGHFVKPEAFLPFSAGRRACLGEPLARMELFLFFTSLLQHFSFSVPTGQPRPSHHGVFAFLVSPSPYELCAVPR
Sequence of Pyruvate kinase (Leishmania mexicana) (Q27686 2-499 E452W): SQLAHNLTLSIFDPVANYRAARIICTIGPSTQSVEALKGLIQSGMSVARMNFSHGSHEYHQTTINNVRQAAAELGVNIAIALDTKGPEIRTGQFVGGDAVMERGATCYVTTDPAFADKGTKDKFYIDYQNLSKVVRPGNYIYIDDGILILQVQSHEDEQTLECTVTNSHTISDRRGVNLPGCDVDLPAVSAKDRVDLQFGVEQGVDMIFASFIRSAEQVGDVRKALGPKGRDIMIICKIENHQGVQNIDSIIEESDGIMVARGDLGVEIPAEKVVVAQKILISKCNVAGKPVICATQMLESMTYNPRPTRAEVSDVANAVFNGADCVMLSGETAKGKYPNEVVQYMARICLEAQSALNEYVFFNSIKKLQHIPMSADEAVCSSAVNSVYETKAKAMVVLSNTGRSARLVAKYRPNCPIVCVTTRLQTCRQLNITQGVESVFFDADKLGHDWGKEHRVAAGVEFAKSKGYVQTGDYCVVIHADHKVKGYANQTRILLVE

As to `N[C@]1(C(=O)O)CCc2cc(C(=O)O)ccc21`, the Potency in experiment [1] is 15.8 µM (active).

For `COc1cc(CNC(=O)CCCC/C=C\C(C)C)ccc1O`, the outcome in [2] was inactive.

Turning to `CCOC(=O)C(CCc1ccccc1)NC1CCc2ccccc2N(CC(=O)O)C1=O` (centres undefined), the Potency entry in experiment [3], in experiment [4] and in experiment [5] was “inactive” each time.

With `C[C@@H](C(=O)O)c1ccc(-c2ccccc2)c(F)c1`, the Potency result in experiment [3], in experiment [6], in experiment [8], in experiment [9], in experiment [10] and in [11] was “inactive” throughout. For the same compound, the Potency entry in experiment [12], in [13], in experiment [14], in [15], in [16] and in experiment [17] was “inactive” each time. Moreover, the Potency entry in experiment [5], in experiment [18] and in experiment [19] was “inactive” throughout. In addition, the activity, negative = inhibition is 6.83% (inactive) in experiment [7] (parasite line A) and 6.59% (inactive) in experiment [7] (parasite line B).

Turning to `C[C@@H](C[C@H](N)C(=O)O)C(=O)O`, the Potency in experiment [20] is > 11.4 µM (inactive).

As for `NCCC[C@@H](N)C(=O)O`, the Potency in experiment [20] was > 11.4 µM (inactive).
